From PubChem BioAssay (Tox21) come the findings set out here.

Inconclusive results are not listed. The source made the active and inactive calls. Unless noted, the call rests on the fitted dose curve; in most records, active means well fitted curve in the direction sought with a large enough effect in the repeat runs; inconclusive means weak or mixed curves; inactive means no such curve, though single readings can be large; an effect the other way counts as inactive or inconclusive.

For assay [1], the target named is Acetylcholinesterase (Homo sapiens) (UniProt P22303). Put plainly: Acetylcholinesterase (AChE) small molecule antagonists: colormetric cell-based qHTS assay (AID 1347395; calls by dose curve; further: nearly all actives have a fitted effect of over 30% in size). The essentials: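 Neuroblastoma line SH-SY5Y supplied the enzyme; cells were preincubated with compound for 30 min at 37 C and 5% CO2. Acetylthiocholine with DTNB was then added for 90 min at 37 C, and thiocholine was measured by colour.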
Sequence of Acetylcholinesterase (Homo sapiens) (P22303 whole entry, looked up): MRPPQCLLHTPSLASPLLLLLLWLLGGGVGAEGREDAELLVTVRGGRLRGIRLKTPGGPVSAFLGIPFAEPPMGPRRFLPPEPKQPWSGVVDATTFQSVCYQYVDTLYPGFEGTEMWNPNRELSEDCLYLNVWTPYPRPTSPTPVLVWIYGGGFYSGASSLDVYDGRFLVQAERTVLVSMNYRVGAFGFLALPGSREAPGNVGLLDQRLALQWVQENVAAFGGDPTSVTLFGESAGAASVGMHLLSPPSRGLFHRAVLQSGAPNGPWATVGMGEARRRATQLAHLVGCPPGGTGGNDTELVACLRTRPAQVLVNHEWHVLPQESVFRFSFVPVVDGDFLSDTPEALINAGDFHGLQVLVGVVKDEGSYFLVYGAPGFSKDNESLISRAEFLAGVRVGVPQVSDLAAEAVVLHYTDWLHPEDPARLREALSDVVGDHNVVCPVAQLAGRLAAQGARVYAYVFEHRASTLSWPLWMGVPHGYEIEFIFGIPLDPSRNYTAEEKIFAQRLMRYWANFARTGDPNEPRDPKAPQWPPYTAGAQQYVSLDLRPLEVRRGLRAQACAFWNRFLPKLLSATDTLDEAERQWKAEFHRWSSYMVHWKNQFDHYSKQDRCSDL
A general note: qHTS replaces the single test concentration by a dilution series.

The target is the same in assay [2]. Briefly: Acetylcholinesterase (AChE) small molecule antagonists: enzyme-based qHTS assay (AID 1347397; calls by dose curve; further: nearly all actives have a fitted effect of over 55% in size). The settings on record: Potency: AChE enzyme activity inhibition. An outline of the steps:
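Enzyme inhibition was scored from DTNB-detected thiocholine formed by recombinant human AChE acting on acetylthiocholine. The 30 min compound preincubation and 10 min substrate reaction were both run at room temperature, with DMSO as vehicle control.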

The target is the same in assay [3]. Briefly: Acetylcholinesterase (AChE) small molecule antagonists: enzyme-based qHTS assay with human liver microsomes (AID 1347399; calls by dose curve; further: nearly all actives have a fitted effect of over 60% in size). The settings on record: Potency: qHTS inhibition. An outline of the steps: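 Recombinant human AChE (50 mU/mL in the enzyme mix) and human liver microsomes (0.25 mg/mL final) were preincubated with compound and NADPH (0.25 mg/mL final) for 30 min at 37 C. Acetylthiocholine/DTNB was then added; thiocholine was read colorimetrically after 10 min at room temperature.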

Assay [4] has as its target Cytochrome P450 2D6 (Homo sapiens) (UniProt P10635). Put plainly: Cytochrome P450 Family 2 Subfamily D Member 6 (CYP2D6) small molecule antagonists: luciferase reporter qHTS assay (AID 1671196). Further: nearly all actives have a fitted effect of over 50% in size. An outline of the steps: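 Cell-free P450-Glo system: CYP2D6 with proluciferin substrate was pre-incubated with compound for 10 min, then reacted with NADPH regeneration for 1 h at room temperature. Luciferin product was detected after 20 min, and data were reported as relative luminescence units.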

Assay [5] concerns the target Cytochrome P450 2C19 (Homo sapiens) (UniProt P33261). Put plainly: Cytochrome P450 Family 2 Subfamily C Member 19 (CYP2C19) small molecule antagonists: luciferase reporter qHTS assay (AID 1671197). Further: nearly all actives have a fitted effect of over 65% in size. An outline of the steps: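 Quantitative high-throughput screen of the Tox21 library using CYP2C19 with proluciferin substrate. Reaction: NADPH regeneration, 37C, 1 h, after 10 min compound preincubation at room temperature. Readout: luminescence.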
(In general: Reporter assays use an easily measured gene product as a stand-in for the process of interest.)

In assay [6] the target is Cytochrome P450 2C9 (Homo sapiens) (UniProt P11712). Put plainly: Cytochrome P450 Family 2 Subfamily C Member 9 (CYP2C9) small molecule antagonists: luciferase reporter qHTS assay (AID 1671198). Further: nearly all actives have a fitted effect of over 50% in size. An outline of the steps: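 P450-Glo proluciferin substrate with CYP2C9 enzyme; 10 min RT preincubation, then NADPH regeneration 1 h at 37C; luciferin detection reagent 20 min RT, luminescence in relative luminescence units.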
Sequence of Cytochrome P450 2C9 (Homo sapiens) (P11712 whole entry, looked up): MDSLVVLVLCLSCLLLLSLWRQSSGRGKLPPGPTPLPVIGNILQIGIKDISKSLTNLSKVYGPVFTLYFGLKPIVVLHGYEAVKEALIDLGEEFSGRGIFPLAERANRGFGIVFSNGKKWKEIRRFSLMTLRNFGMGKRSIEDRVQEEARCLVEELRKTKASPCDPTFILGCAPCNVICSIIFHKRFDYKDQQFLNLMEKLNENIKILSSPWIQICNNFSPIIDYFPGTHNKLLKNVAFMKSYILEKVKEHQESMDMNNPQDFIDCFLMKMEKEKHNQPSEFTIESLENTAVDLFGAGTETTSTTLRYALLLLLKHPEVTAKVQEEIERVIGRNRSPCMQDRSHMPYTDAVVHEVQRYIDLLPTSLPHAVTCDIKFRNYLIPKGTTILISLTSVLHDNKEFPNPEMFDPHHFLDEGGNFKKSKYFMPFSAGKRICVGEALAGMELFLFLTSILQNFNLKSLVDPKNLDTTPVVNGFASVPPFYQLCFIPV

Assay [7] concerns the target Cytochrome P450 1A2 (Homo sapiens) (UniProt P05177). Put plainly: Cytochrome P450 Family 1 Subfamily A Member 2 (CYP1A2) small molecule antagonists: luciferase reporter qHTS assay (AID 1671199). Further: nearly all actives have a fitted effect of over 50% in size. An outline of the steps: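 P450-Glo CYP1A2 enzyme–proluciferin substrate mix with compound 10 min at room temperature, then NADPH regeneration 1 h at room temperature. Luciferin detection reagent added, luminescence read after 20 min; furafylline positive control.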

Assay [8] deals with Cytochrome P450 3A4 (Homo sapiens) (UniProt P08684). Put plainly: Cytochrome P450 Family 3 Subfamily A Member 4 (CYP3A4) small molecule antagonists: luciferase reporter qHTS assay (AID 1671201). Further: nearly all actives have a fitted effect of over 50% in size. An outline of the steps:
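Setup: enzyme-substrate mix, compound pin transfer, 10 min RT. Reaction: NADPH regeneration solution, 1 h RT. Readout: detection reagent stops turnover, luminescence measured after 20 min, expressed in relative luminescence units.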

Assay [9] addresses Acetylcholinesterase (Homo sapiens) (UniProt P22303). Briefly: Acetylcholinesterase (AChE) small molecule antagonists: fluorescence cell-based qHTS assay (AID 1347398; calls by dose curve; further: nearly all actives have a fitted effect of over 50% in size). Conditions: Potency: AChE activity. An outline of the steps: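 Endogenous acetylcholinesterase of SH-SY5Y neuroblastoma cells is measured in situ. After overnight attachment and 30 min compound exposure, cells receive acetylthiocholine and Thiolite Green; fluorescence is read after 40 min at room temperature.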

For assay [10], the target named is Voltage-gated inwardly rectifying potassium channel KCNH2 (Homo sapiens) (UniProt Q12809). Put plainly: Human Ether-a-go-go-Related Gene (hERG) channel small molecule antagonists: fluorescence cell-based qHTS assay (AID 1671200). Further: nearly all actives have a fitted effect of over 50% in size. The essentials: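 Measured: Tl+ flux via fluorescence (480/540 nm) in hERG-expressing U2OS cells after 1 h dye loading at room temperature.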
Sequence of Voltage-gated inwardly rectifying potassium channel KCNH2 (Homo sapiens) (Q12809 whole entry, looked up): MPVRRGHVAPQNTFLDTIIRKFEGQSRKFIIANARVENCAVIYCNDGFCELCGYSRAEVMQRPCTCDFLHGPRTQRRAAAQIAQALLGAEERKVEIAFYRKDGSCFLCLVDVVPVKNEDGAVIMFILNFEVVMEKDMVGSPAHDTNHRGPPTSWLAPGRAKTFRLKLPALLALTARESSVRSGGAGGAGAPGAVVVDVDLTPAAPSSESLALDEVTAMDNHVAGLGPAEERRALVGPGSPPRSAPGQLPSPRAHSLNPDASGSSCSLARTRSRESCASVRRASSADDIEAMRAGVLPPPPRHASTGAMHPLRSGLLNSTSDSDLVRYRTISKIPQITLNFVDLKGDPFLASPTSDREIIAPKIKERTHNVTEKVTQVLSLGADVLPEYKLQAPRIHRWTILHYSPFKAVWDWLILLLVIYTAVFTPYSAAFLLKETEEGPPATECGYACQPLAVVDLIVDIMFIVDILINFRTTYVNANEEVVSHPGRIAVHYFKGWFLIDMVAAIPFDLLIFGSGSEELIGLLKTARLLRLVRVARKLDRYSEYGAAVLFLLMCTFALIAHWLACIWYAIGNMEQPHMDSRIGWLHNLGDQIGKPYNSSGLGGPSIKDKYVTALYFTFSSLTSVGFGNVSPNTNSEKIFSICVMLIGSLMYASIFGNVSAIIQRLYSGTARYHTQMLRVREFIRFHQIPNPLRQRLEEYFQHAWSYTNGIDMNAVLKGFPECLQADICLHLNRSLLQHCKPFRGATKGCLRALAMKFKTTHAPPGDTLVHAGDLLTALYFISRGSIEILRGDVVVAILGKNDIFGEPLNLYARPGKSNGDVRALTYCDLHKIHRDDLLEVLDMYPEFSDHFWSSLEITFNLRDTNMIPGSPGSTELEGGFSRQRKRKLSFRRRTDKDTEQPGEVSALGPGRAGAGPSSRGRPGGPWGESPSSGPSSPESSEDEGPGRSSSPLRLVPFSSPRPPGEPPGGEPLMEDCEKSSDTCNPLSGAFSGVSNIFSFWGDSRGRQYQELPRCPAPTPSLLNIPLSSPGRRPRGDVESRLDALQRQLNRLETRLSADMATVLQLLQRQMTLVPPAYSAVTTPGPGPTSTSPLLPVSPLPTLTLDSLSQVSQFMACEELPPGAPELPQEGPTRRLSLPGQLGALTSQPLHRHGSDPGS
On the technique in general: The hERG channel carries a current that helps repolarise heart muscle cells.
Potency means the concentration at half of the fitted maximal effect.

Sequence of Cytochrome P450 2D6 (Homo sapiens) (P10635 whole entry, looked up): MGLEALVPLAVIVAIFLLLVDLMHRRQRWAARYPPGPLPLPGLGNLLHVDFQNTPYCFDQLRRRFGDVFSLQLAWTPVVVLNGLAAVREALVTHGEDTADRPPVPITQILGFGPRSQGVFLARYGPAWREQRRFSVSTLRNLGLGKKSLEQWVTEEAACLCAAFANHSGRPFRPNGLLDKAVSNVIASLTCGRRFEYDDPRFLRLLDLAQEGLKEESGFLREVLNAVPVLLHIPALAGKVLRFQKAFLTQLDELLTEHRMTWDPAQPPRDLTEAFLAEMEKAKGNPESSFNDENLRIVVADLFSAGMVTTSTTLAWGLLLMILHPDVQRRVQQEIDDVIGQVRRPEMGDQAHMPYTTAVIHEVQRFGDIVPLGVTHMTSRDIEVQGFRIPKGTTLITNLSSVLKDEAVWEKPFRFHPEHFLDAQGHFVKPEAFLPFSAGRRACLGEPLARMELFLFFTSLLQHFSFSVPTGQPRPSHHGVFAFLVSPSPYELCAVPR
Sequence of Cytochrome P450 1A2 (Homo sapiens) (P05177 whole entry, looked up): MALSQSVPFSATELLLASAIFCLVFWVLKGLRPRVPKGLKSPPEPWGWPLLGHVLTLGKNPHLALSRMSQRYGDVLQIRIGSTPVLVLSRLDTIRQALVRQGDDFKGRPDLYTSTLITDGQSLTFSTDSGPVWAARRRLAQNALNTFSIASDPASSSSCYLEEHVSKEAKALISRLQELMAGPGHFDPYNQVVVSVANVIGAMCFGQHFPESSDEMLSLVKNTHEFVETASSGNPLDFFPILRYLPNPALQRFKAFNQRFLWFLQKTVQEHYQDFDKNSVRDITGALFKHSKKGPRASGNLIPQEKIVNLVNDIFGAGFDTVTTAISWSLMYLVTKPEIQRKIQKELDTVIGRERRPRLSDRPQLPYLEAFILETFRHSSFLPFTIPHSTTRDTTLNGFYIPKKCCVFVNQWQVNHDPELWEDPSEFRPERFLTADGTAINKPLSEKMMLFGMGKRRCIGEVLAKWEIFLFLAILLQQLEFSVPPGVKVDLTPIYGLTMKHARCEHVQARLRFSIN
Sequence of Cytochrome P450 3A4 (Homo sapiens) (P08684 whole entry, looked up): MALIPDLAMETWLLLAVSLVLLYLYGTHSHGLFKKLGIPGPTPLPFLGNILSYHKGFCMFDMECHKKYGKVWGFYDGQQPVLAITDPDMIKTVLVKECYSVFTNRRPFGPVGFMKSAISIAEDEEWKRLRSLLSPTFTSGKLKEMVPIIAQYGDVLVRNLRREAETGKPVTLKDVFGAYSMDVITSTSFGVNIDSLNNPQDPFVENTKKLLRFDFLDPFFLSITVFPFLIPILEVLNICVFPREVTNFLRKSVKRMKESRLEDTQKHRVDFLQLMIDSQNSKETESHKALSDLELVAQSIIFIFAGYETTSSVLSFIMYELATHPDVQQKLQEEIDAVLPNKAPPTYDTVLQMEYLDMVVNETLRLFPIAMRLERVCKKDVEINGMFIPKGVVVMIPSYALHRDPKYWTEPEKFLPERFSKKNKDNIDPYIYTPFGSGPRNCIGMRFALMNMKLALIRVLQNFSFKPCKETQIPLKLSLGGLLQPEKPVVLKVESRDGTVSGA
Sequence of Cytochrome P450 2C19 (Homo sapiens) (P33261 whole entry, looked up): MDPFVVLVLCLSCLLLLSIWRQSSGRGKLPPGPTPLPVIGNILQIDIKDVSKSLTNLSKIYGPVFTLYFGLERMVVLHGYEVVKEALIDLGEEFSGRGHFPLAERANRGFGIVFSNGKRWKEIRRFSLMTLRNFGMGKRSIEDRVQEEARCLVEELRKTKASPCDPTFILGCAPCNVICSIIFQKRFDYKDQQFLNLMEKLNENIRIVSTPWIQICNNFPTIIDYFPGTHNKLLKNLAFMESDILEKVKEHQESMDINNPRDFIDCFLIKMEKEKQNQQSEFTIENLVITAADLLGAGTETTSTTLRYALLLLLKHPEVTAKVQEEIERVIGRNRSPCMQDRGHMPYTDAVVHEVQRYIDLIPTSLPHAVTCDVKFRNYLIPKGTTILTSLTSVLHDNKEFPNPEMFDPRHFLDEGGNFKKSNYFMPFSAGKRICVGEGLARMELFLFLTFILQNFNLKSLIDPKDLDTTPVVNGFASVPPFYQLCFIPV

Turning to `Clc1ccc(C2(Cn3cncn3)CC(Br)CO2)c(Cl)c1` (centres undefined), the Potency result in assay [1], in assay [2] and in [3] was “inactive” each time. Moreover, the Potency was 31.5 µM (active) in assay [4]; 0.177 µM (active) in assay [5]; 5 µM (active) in assay [6]; 31.5 µM (active) in assay [7]; 0.126 µM (active) in assay [8].
Consider `COCCOCCO`, for which the Potency entry in assay [1], in [2], in assay [9], in assay [3] and in assay [10] was “inactive” throughout.
`O=NN1CCNCC1`: the Potency entry in assay [1], in assay [2], in assay [9], in assay [3], in assay [10] and in assay [8] was “inactive” throughout. Also, in assay [5], the Potency is 44.3 µM (active).
On to `CN(C)c1ccc(N(C)C)cc1`, for which the Potency in assay [1] is 40 µM (active); in assay [9], 40 µM (active); in [4], 20.1 µM (active); in assay [5], 7.99 µM (active); in assay [6] it was 20.1 µM (active); in [7], 40 µM (active). Moreover, in [8], the Potency is 35.7 µM (active). In addition, the Potency entry in assay [3] and in assay [10] was “inactive” in each case.
As for `C=CC(=O)NCNC(=O)C=C`, the Potency entry in assay [1], in [9], in assay [3], in [5], in assay [10] and in assay [8] was “inactive” in each case. The results for the Potency in assay [4] and in assay [7] were 3.56 µM (active) and 46.5 µM (active), respectively.
In the case of `CCCC(=O)Cl`, the Potency result in [1], in assay [9], in [3], in assay [4], in [5] and in assay [6] was “inactive” in each case. In addition, the Potency entry in assay [10] and in [8] was “inactive” in each case.
As to `CC1C(=O)C[C@]2(C(C)C)C[C@H]12` (some centres undefined), the Potency entry in [1], in assay [9], in assay [3], in assay [10] and in assay [8] was “inactive” throughout. Further, the Potency in [4] and in assay [5] was 34.5 µM (active) each time.
In the case of `CN(N=O)c1ccc([N+](=O)[O-])cc1`, the Potency was 63.3 µM (active) in assay [1], 35.6 µM (active) in [5] and 6.33 µM (active) in [7]. Moreover, the Potency entry in assay [2], in assay [3], in [10] and in assay [8] was “inactive” in each case.
Consider `CO/C=C(/C(=O)OC)c1ccccc1COc1cccc(C(F)(F)F)n1`, for which the Potency result in assay [1], in [9], in assay [3], in assay [10] and in assay [8] was “inactive” each time. The Potency in assay [4] was 39.9 µM (active); in [5] it was 0.709 µM (active); in assay [6] it was 39.9 µM (active); in assay [7] it was 35.5 µM (active).
On to `COC(=O)c1cncn1C(C)c1ccccc1` (centres undefined), for which the Potency entry in [1], in [9], in assay [3], in assay [7] and in [10] was “inactive” throughout. Further, the Potency in assay [4] was 8.71 µM (active); in [5] it was 3.89 µM (active); in assay [6] it was 27.5 µM (active); in [8] it was 0.309 µM (active).
Turning to `CCBr`, the Potency entry in assay [1], in assay [2], in assay [9], in assay [3], in assay [5] and in assay [10] was “inactive” in each case. In addition, the Potency result in assay [8] is “inactive”.
For the compound `O=C(CBr)OCc1ccccc1`, the Potency entry in [1], in assay [9], in assay [3], in assay [4], in [7] and in assay [10] was “inactive” in each case. The Potency result in assay [8] was “inactive”. Moreover, the Potency in assay [6] was 35.6 µM (active).
As to `C[C@H]1CNCCc2ccc(Cl)cc21`, the Potency result in [1], in assay [9], in assay [3], in [5], in assay [6] and in [7] was “inactive” in each case. In addition, the Potency entry in assay [10] and in assay [8] was “inactive” in each case. In addition, in [4], the Potency was 1.38 µM (active).
Take `Cc1ccccc1C(=O)Nc1cccc(OC(C)C)c1`: the Potency result in assay [1], in assay [9], in assay [3], in assay [4], in assay [10] and in assay [8] was “inactive” in each case. Also, the Potency was 7.96 µM (active) in assay [5], 22.4 µM (active) in assay [6] and 5.64 µM (active) in assay [7].
For the compound `ClCc1ccccc1`, the Potency result in assay [1], in [2], in assay [9], in assay [3], in [6] and in assay [7] was “inactive” throughout. For the same compound, the Potency result in assay [10] and in assay [8] was “inactive” in each case.
Take `CCOP(O)OCC`: the Potency entry in assay [1], in assay [9], in assay [3], in [4], in assay [5] and in [6] was “inactive” each time. Moreover, the Potency result in assay [7], in [10] and in assay [8] was “inactive” in each case.
Consider `II`, for which the Potency result in assay [1], in assay [9], in assay [3] and in [10] was “inactive” each time. Also, the Potency was 28.3 µM (active) in assay [4], 56.4 µM (active) in assay [5], 31.7 µM (active) in [6] and 71 µM (active) in assay [7].
Consider `C/C(=C\c1ccccc1)[N+](=O)[O-]`, for which the Potency result in [1], in assay [2], in assay [9], in assay [3] and in assay [10] was “inactive” in each case. In addition, the Potency in [6] was 35.6 µM (active); in assay [7], 35.6 µM (active); in assay [8] it was 44.8 µM (active).
For the compound `CN1C[C@H](CNC(=O)OCc2ccccc2)C[C@@H]2c3cccc4c3c(cn4C)C[C@H]21`, the Potency is 3.47 µM (active) in assay [1]; 7.76 µM (active) in [2]; 0.871 µM (active) in assay [9]; 30.9 µM (active) in assay [3]; 3.38 µM (active) in [10]. In addition, the Potency result in assay [6], in assay [7] and in assay [8] was “inactive” throughout.
Turning to `C=CC(=O)OCC(C)C`, the Potency result in assay [1], in assay [9], in assay [3], in [4], in assay [5] and in [6] was “inactive” in each case. In addition, the Potency entry in assay [10] and in [8] was “inactive” in each case.
